Assay outcomes (PubChem BioAssay)
S-ASM inh = blocks human secretory acid sphingomyelinase | placental ASM, HMU-PC fluorogenic substrate, 60 min | actives 0.006% (n = 340,000) | Potency, µM (series often up to 57.5 µM), for inactives: at the highest dose activity change, negative = inhibition, actives largely listed as inhibitors | P17405; also: potency is read from the fitted curve at half-maximal effect
Target sequence (P17405 47-631 limits assumed): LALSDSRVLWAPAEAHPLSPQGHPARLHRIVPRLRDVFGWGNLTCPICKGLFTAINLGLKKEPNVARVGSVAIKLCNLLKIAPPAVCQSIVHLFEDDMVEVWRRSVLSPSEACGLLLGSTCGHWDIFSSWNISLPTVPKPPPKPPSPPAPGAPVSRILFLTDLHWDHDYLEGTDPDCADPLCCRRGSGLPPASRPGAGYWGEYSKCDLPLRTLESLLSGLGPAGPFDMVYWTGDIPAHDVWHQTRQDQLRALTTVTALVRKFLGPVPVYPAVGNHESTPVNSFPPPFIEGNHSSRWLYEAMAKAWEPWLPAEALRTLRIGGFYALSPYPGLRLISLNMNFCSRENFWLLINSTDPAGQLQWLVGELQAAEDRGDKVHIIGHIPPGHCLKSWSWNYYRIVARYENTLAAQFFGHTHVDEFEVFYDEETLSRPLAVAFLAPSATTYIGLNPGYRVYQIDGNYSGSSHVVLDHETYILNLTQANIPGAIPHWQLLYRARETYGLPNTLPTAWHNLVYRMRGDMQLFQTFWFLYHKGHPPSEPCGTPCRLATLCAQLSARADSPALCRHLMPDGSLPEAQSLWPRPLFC
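Fluorescence read-out (Ex 386 nm, Em 447 nm) after stopping the reaction at pH 10. Enzyme: ASM from human placenta; substrate HMU-PC0, 9 uM final; 60 min, 37 °C. Compound preincubation 10 min, ambient temperature.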
TGFb SMAD3 inh = TGF-b pathway inhibition | HepG2 CAGA-GFP TGF-b/SMAD3 reporter, GFP fluorescence, 18 h; TGF-beta stimulated, 500 pg/mL final | Potency, µM (titrated, usually from 46.1 µM), inactives show top-dose activity, negative = inhibition, hits mostly inhibitors | actives 1.2% (n = 410,000) | AID 588855; also: potency is read from the fitted curve at half-maximal effect; % is scaled to controls: 0 for no effect and ±100 for the full control effect; nearly all actives have a fitted effect of over 65% in size
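TGF-beta reporter screen: HEPG2 CAGA-GFP, 1% FBS, 500 pg/mL TGF-beta final, 18 h; per-cell GFP summed per well; curves fitted and categorized by class.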
IL-1B inflam inh = inhibitors of inflammasome signaling (IL-1 beta secretion); activity change, % at 57.5 µM; THP-1 LPS/ATP IL-1B secretion, AlphaLISA, 16 h; hits give low values; actives 4.7% (n = 360,000); in the data active = activity change below about -50%; inconclusive = mostly about -30% to -49%; also: % is scaled to controls: 0 for no effect and ±100 for the full control effect
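THP-1 cells pretreated 1 hr with compounds (up to 57.5 uM final), then stimulated with LPS (250 ng/mL final) plus ATP (1.25 mM final); secreted IL-1B measured by AlphaLISA after 16 hr, decreased signal indicating inhibition.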
TDP1 cell noCPT = qHTS for Inhibitors of human tyrosyl-DNA phosphodiesterase 1 (TDP1): qHTS in cells in absence of CPT. AID 686978, 2013. DT40 Tdp1-/- hTDP1 cells, no CPT, ATP luminescence, 48 h. actives 15% (n = 420,000). Potency, µM (doses to about 46.2 µM), for the others: at the top dose activity change, negative = growth inhibition, actives largely listed as inhibitors; also: potency is read from the fitted curve at half-maximal effect; % is scaled to controls: 0 for no effect and ±100 for the full control effect; nearly all actives have a fitted effect of over 55% in size
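Cells were dispensed at 400 per well, compounds added by pin tool, plates incubated ≥48 hr at 37 °C, then CellTiter-Glo added for 30 min at room temperature before luminescence reading. Line: DT40 Tdp1-/- complemented with hTDP1; camptothecin omitted.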
DT40 TDP1 CPT = growth inhibition of DT40 Tdp1-/-;hTDP1 cells with camptothecin (screen for TDP1 inhibitors). chicken DT40 Tdp1-/-;hTDP1 cells + 20 nM CPT, ATP luminescence, 48 h. Potency, µM (titrated, usually from 46.2 µM), inactives show top-dose activity change, negative = growth inhibition, actives largely listed as inhibitors. actives 12% (n = 420,000); also: potency is read from the fitted curve at half-maximal effect; % is scaled to controls: 0 for no effect and ±100 for the full control effect; nearly all actives have a fitted effect of over 55% in size
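Chicken DT40 Tdp1-/- cells complemented with human TDP1, 400 cells/well, exposed to compounds plus 20 nM camptothecin for at least 48 h at 37 C; viability read as ATP content by CellTiter-Glo luminescence.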
HepG2 viability = counter-screen for TGF-b inhibitors: cytotoxicity in HepG2 cells | HepG2 CAGA-GFP viability, ATP luminescence, 18 h | Potency, µM (series often up to 46.1 µM), inactives show top-dose activity change, negative = cytotoxicity, most hits filed as cytotoxic | actives 0.76% (n = 410,000) | AID 588856; also: potency is read from the fitted curve at half-maximal effect
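CellTiter-Glo luminescence gave cytotoxicity after 18 hours at 37 degrees C. The cells were HepG2 CAGA-GFP in 1% FBS DMEM, stimulated with 500 pg/mL TGF-beta after compound addition. %Activity was normalised to no-cell wells (complete cell-killing) and DMSO (no toxicity), and curves were fitted and classified.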
* hit, by the source's call; i = inactive; ? = inconclusive; · = no result given; ! = not confirmed by another sample; [ ] = dose if it differs, or a comment. A selection: hits, their analogues and other compounds. The true share with any hit is near 19%. Unless noted, calls follow the shape of the dose curve; as a rule, active = well fitted curve in the direction sought with a large enough effect; inconclusive = small, poorly fitted or top-dose-only effect, or another doubt; inactive = no such curve, though single readings can be large; an effect the other way counts as inactive or inconclusive.

SMILES	S-ASM inh	TGFb SMAD3 inh	IL-1B inflam inh	TDP1 cell noCPT	DT40 TDP1 CPT	HepG2 viability
CCCS(=O)(=O)c1c(S(=O)(=O)CCC)c2ccccn2c1C(=O)OC	3%	-18%	7	16µM*	21µM*	-17%
O=C(/C=C/c1ccccc1)N1c2ccccc2Sc2ccc(C(F)(F)F)cc21	0%	0%	-1	-8%	-9%	-13%
S=C(Nc1ccc(Cl)cc1)Nc1cccc2cnccc12	-2%	-1%	?	23µM*	?	34%
COC(=O)CCC(=O)N1CCCC(CNS(=O)(=O)c2ccc(OC)cc2)C1 (stereo not drawn)	-1%	-3%	19	15%	-4%	6%
COc1ccc(CC(=O)Nc2ccncc2Cl)cc1	3%	1%	-9	1.8µM*	4.6µM*	-17%
COc1ccc(-c2cc(C(=O)N3CC4(C)CC3CC(C)(C)C4)no2)cc1OC (stereo not drawn)	-8%	14%	-2	16µM*	?	9%
c1ccc(C2Nc3cccc4cccc(c34)N2)cc1	-4%	1%	39	-89%	18µM*	-9%
CN1CCN(C(=O)c2cnn(-c3ccccc3)c2C2CCN(C(=O)OC(C)(C)C)CC2)CC1	·	0%	·	-10%	-3%	-15%
CCOC(=O)CSc1nc2cc(S(=O)(=O)N3CCOCC3)ccc2n1CC	-1%	-6%	-90*	-17%	-14%	-2%
Cc1cc(S(=O)(=O)Nc2ccc3cn[nH]c3c2)c(C)cc1Cl	-3%	?	16	4.6µM*	-30%	-24%
Cc1ccc(CNC(=O)Cc2ccc(-c3ccccc3)cc2)cc1	0%	-20%	74	0.58µM*	1µM*	-22%
CCN(Cc1ccncc1)Cc1ccc2c(c1)CN(C(=O)c1ccc(C)cc1)CCO2	·	·	·	?	8%[9.04 µM]	·
N#CC(c1ccc(N)cc1)C(CC(=O)c1ccccc1)c1ccccc1 (stereo not drawn)	·	11%	-16	29µM*	?	3%
COc1ccc(N(C(C)C(=O)Nc2cccnc2)S(C)(=O)=O)cc1 (stereo not drawn)	-1%	4%	13	-10%	15%	5%
C=CCn1c(SCC(=O)N2CC(=O)Nc3ccccc32)nc2scc(-c3ccccc3)c2c1=O	-6%	?	-52*	?	?	26%
COc1ccc(-c2csc(C(C)(O)c3ccc(F)c(F)c3)n2)cc1OC (stereo not drawn)	·	-9%	0	?	18µM*	-19%
CC1CNCCN1S(=O)(=O)c1cccc2cnccc12 (stereo not drawn)	0%	-21%	-91*!	15µM*!	?	-32%
CCCSc1ncc(Cl)c(C(=O)N2CCN(c3cccc(Cl)c3)CC2)n1	·	·	·	?	1.8µM*	-19%
COc1ccccc1N1CCN(c2ncc3c(n2)CCN(Cc2ccccc2F)C3)CC1	·	-15%	·	1%	0%	2%
c1cncc(-c2nc(NCCCN3CCOCC3)c3c4c(sc3n2)CCC4)c1	i	-29%	-129*	23µM*	?	-2%
COc1ccccc1N1C(=S)NC2CS(=O)(=O)CC21 (stereo not drawn)	0%	0%	-1	8%	9%	-26%
COc1ccc(-n2nc([N+](=O)[O-])c(=NCCc3ccccc3)n2O)cc1	-5%	?	-7	?	16µM*	3%
O=S1(=O)CCOC[C@H](c2ccccc2)N1Cc1ccccc1F	-13%	-3%	21	?	?	-13%
C=CCn1c(C)cc(C(=O)COc2ccc(N(C)S(=O)(=O)c3ccc(NC(C)=O)cc3)cc2)c1C	-3%	-18%	-29	5.8µM*	9.2µM*	-32%
O=C(Nc1ccccc1C(F)(F)F)c1cc2ccccc2o1	0%	-17%	19	-29%	-10%	-9%
SMILES	S-ASM inh	TGFb SMAD3 inh	IL-1B inflam inh	TDP1 cell noCPT	DT40 TDP1 CPT	HepG2 viability
COC(=O)c1cc(C#N)c(NCc2ccccc2)nc1C	-11%	?	-6	16µM*	?	-12%
COc1cc2nc(SCC(=O)Nc3ccc(F)cc3)n3nc(CCn4c(C)nc5ccccc54)nc3c2cc1OC	·	-19%	·	5.2µM*	2.1µM*	-20%
COc1ccc(NC2=CC(=O)CC(c3ccccc3)C2)c(OC)c1 (stereo not drawn)	3%	?	-11	3.3µM*	4.1µM*	-15%
COc1ccc(-n2cnc3cc(NS(=O)(=O)c4ccccc4)ccc32)cc1	-12%	-4%	-11	21µM*	?	-5%
C(=C\c1ccccc1)/CN1CCN(C(c2cccs2)c2nnnn2-c2ccc3c(c2)OCCO3)CC1 (stereo not drawn)	·	?	-20	23µM*	?	-13%
Cc1ccc(S(=O)(=O)N2CCN(Cc3ccsc3)CC2)cc1	2%	-8%	9	-20%	1%	-16%
COc1ccc(Cl)cc1NC(=O)CSC1=Nc2ccccc2C2=NC(CCC(=O)NCc3ccco3)C(=O)N12 (stereo not drawn)	·	-17%	·	?	?	-38%
CCNc1nc2c(c(=O)n(C)c(=O)n2C)n1Cc1ccc(Cl)cc1	2%	?	17	6.5µM*	3.7µM*	-32%
COc1cccc(CNCCO)c1OCc1ccccc1	-3%	-8%	-28	-29%	2%	-5%
COc1ccc(-c2noc(C3CCCN(C(=O)c4ccccc4OC)C3)n2)cc1OC (stereo not drawn)	-1%	0%	-9	?	?	-9%
COc1ccc(-c2cc(C(=O)Nc3ccc(Cl)cc3Cl)c3ccccc3n2)cc1OC	10%	-6%	18	?	?	3%
COc1ccc2nc(SCc3nc(N)nc(Nc4ccccc4)n3)[nH]c2c1	-8%	-4%	-4	16µM*	?	-16%
CCCCc1nn2c(=O)cc(COC(=O)c3ccc(NC(=O)C4CCCCC4)cc3)nc2s1	·	6%	·	?	?	2%
COc1ccc(S(=O)(=O)NCc2ccccn2)cc1Cl	1%	?	-12	-9%	-9%	-1%
CC(=O)c1ccc(N2CCN(C(=O)c3cc4c(-c5ccccc5F)nn(C)c4s3)CC2)cc1	-15%	-17%	3	18µM*	18µM*	-22%
CCCc1cc(=O)oc2c3c(cc(OCC(=O)NCc4ccccn4)c12)OC(C)(C)CC3	19%	-2%	?	?	23µM*	-17%
COc1ccc2c(c1)C(=NNC(=O)c1ccccn1)c1cc(OC)ccc1-2	-6%	0%	-8	2.6µM*	4.6µM*	-33%
